Measurements taken from PubChem BioAssay (Tox21).
Records with an inconclusive call do not appear. A call without a number means that no potency is given here. More than one record can exist for a structure, and the calls need not agree. Calls of active or inactive are those of the source. Calls come from the whole dose curve; as a rule, active = well fitted inhibition curve with a large enough effect in the repeat runs; inconclusive = weak or mixed curves, or effect the other way; inactive = no such curve, though single readings can be large or run the other way.

molecular target: Nuclear receptor subfamily 1 group I member 3 (Homo sapiens) (UniProt Q14994); assay: qHTS assay to identify small molecule antagonists of the constitutive androstane receptor (CAR) signaling pathway (AID 1224838); conditions: HepG2-CYP2B6-hCAR luciferase, CITCO-stimulated, 24 h; series mostly up to 92.4 µM;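 note: HepG2 cells stably expressing hCAR with CYP2B6 luciferase reporter stimulated by CITCO; nearly all actives have a fitted effect of over 40% in size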
Source text: U.S. Tox21 Program National Center for Advancing Translational Sciences [NCATS] NIH Chemical Genomics Center [NCGC] U.S. Environmental Protection Agency [EPA] National Institutes of Environmental Health Sciences [NIEHS] National Toxicology Program [NTP] U.S. Food and Drug Administration [FDA] Tox21 Assay Overview: The constitutive androstane receptor (CAR) is a nuclear receptor which regulates multiple drug metabolizing enzymes (DMEs) and transporters. Activating CAR will generally increase the transcription and subsequent translation of CYP2B6 and CYP3A4. These two DMEs represent about 50% of the drug metabolizing potential in the body. When CAR is deactivated, the metabolizing potential in the body will decrease, subsequently increasing the toxicity in the body or lowering the therapeutic potential of a pro-drug. Recently, there have also been studies performed indicating CARs role in energy metabolism and cancer therapy. Therefore, inhibiting CARs activity could have a potential effect on diabetes and cancer. Identifying environmental toxins and compounds which modulate CAR, through the use of the Tox21 10K compound collection, will be an important step in determining the toxicity and potential therapeutic effects these factors will have on the human body.
Tox21 Assay Protocol Summary: A double-stable (hCAR and CYP2B6-2.2kb) transfected cell line, derived from human hepatoma (HepG2) cells, was utilized for the duration of the quantitative high-throughput screens. The HepG2-CYP2B6-hCAR cells suspended in DMEM culture medium supplemented with 10% FBS, 5 ug/mL blasticidin, 0.5 mg/mL geneticin, 100 U/mL penicillin and 100 ug/mL streptomycin were dispensed at 2500 cells/4 uL/well in 1536-well white solid bottom plates using a Multidrop Combi. After the assay plates were incubated at 37 C/5% CO2 for 4 hrs, 23 nL of compounds at 15 concentrations (from 5-48 columns) or positive control (from 1 to 4 columns) were transferred to the assay plates using a Pintool station. One uL of CITCO, was added using a Flying Reagent Dispenser to generate a final concentration of 50 nM CITCO inside each well. After a 24 hr incubation period at 37 C/5% CO2, four uL of ONE-Glo reagent was added into the assay plates using a Flying Reagent Dispenser. After a 30 min incubation period at room temperature, the luminescence intensity in the assay plates was measured using a ViewLux plate reader.
Potency is the fitted concentration of half-maximal effect.

Sequence of Nuclear receptor subfamily 1 group I member 3 (Homo sapiens) (Q14994 whole entry, looked up): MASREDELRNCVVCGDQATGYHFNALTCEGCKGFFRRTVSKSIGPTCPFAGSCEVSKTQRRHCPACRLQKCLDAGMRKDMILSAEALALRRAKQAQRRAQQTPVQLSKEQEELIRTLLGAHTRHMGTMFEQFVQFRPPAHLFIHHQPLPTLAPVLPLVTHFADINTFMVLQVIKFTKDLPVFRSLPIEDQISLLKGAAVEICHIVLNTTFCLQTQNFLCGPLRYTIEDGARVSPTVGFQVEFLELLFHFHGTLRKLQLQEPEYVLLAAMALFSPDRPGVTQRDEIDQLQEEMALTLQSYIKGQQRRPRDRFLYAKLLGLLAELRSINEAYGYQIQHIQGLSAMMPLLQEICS

How did the Potency turn out when `C1=Cc2cccc3cccc1c23` was run?
The Potency was “inactive”.

With `Cc1ccccc1[N+](=O)[O-]` as the molecule, how does the Potency read?
Its Potency is “inactive”.

How did the Potency turn out when `CCCCC(CC)COC(=O)Cl` (stereo not given) was run?
Its Potency is “inactive”.

`C=CC(=O)OCCO` was tested. Which Potency did it give?
Its Potency is “inactive”.

For `C=C(C)C(=O)OCC1CO1` (stereo not given), which Potency is on record?
Its Potency is “inactive”.

For `CNC(=O)N(C)c1nnc(C(C)(C)C)s1`, which Potency is on record?
The Potency was “inactive”.

`CCCCC(CC)COC(=O)c1ccc(C(=O)OCC(CC)CCCC)c(C(=O)OCC(CC)CCCC)c1` (stereo not given) was tested. Which Potency did it give?
Its Potency is “inactive”.

Which Potency does the source give for `CCC(C)c1cc([N+](=O)[O-])cc([N+](=O)[O-])c1O` (stereo not given) here?
Its Potency is “inactive”.

Which Potency does the source give for `c1ccc(P(c2ccccc2)c2ccccc2)cc1` here?
The Potency was “inactive”.

With `CCCCN(CC)c1c([N+](=O)[O-])cc(C(F)(F)F)cc1[N+](=O)[O-]` as the molecule, how does the Potency read?
Its Potency is “inactive”.

For `COP(=O)(OC)OC`, which Potency is on record?
Its Potency is 30.9 µM (active) and inactive.

Which Potency does the source give for `CCCCNC(=O)n1c(NC(=O)OC)nc2ccccc21` here?
Its Potency is “inactive”.

With `Nc1ccc(-c2ccccc2)cc1` as the molecule, how does the Potency read?
Its Potency is “inactive”.

For `C=CCc1ccc(OC)cc1`, which Potency is on record?
Its Potency is “inactive”.

For `Nc1ccc(Cl)cc1N`, which Potency is on record?
Its Potency is 217 nM (active).

How did the Potency turn out when `CCOCN(C(=O)CCl)c1c(C)cccc1CC` was run?
Its Potency is “inactive”.

How did the Potency turn out when `CCOc1cc(C=O)ccc1O` was run?
The Potency was “inactive”.

How did the Potency turn out when `CC(C)=CC1C(C(=O)OCc2coc(Cc3ccccc3)c2)C1(C)C` (stereo not given) was run?
Its Potency is “inactive”.

How did the Potency turn out when `CC(C)N(C(=O)SCC(Cl)=C(Cl)Cl)C(C)C` was run?
The Potency was “inactive”.

How did the Potency turn out when `Cc1c(COC(=O)[C@@H]2[C@H](/C=C(\Cl)C(F)(F)F)C2(C)C)cccc1-c1ccccc1` was run?
Its Potency is 53.2 µM (active) and inactive.

For `N#Cc1cc(Br)c(O)c(Br)c1`, which Potency is on record?
Its Potency is “inactive”.

For `c1cc(OCC2CO2)ccc1Cc1ccc(OCC2CO2)cc1` (stereo not given), which Potency is on record?
The Potency was “inactive”.

Which Potency does the source give for `c1nc[nH]n1` here?
The Potency was “inactive”.

With `Nn1cnnc1` as the molecule, how does the Potency read?
Its Potency is “inactive”.

With `O=[N+]([O-])c1c(Cl)c(Cl)c(Cl)c(Cl)c1Cl` as the molecule, how does the Potency read?
The Potency was “inactive”.

With `CCC(CC)Nc1c([N+](=O)[O-])cc(C)c(C)c1[N+](=O)[O-]` as the molecule, how does the Potency read?
Its Potency is “inactive”.

How did the Potency turn out when `C=CCc1ccc2c(c1)OCO2` was run?
Its Potency is “inactive”.

`Cc1cc(Cl)ccc1OCCCC(=O)O` was tested. Which Potency did it give?
Its Potency is “inactive”.

For `O=c1oc2ccccc2c(O)c1C(CC(O)c1ccc(-c2ccc(Br)cc2)cc1)c1ccccc1` (stereo not given), which Potency is on record?
The Potency was “inactive”.

Which Potency does the source give for `C[C@]12CCC(=O)C(O)=C1CC[C@@H]1[C@@H]2CC[C@]2(C)C(=O)CC[C@@H]12` here?
The Potency was “inactive”.

Which Potency does the source give for `N#CC(Br)Br` here?
The Potency was “inactive”.

Which Potency does the source give for `Cc1cccc(N)c1N` here?
Its Potency is “inactive”.

With `O=C1C=CC(=O)C=C1` as the molecule, how does the Potency read?
The Potency was “inactive”.

With `CCc1cccc(CC)c1N(COC)C(=O)CCl` as the molecule, how does the Potency read?
Its Potency is “inactive”.

How did the Potency turn out when `CCCCCc1cc(O)cc(O)c1` was run?
The Potency was “inactive”.

For `C=CCN(CC=C)C(=O)C(Cl)Cl`, which Potency is on record?
Its Potency is “inactive”.

With `CCCCCCCCOC(=O)c1ccccc1C(=O)OCCCCCCCC` as the molecule, how does the Potency read?
The Potency was “inactive”.

How did the Potency turn out when `O=S(=O)(Oc1ccc(Cl)cc1)c1ccc(Cl)cc1` was run?
The Potency was “inactive”.

`Cc1ccc(N)c(N)c1` was tested. Which Potency did it give?
The Potency was “inactive”.

With `CCCCCCOC(=O)c1ccccc1C(=O)OCCCCCC` as the molecule, how does the Potency read?
Its Potency is “inactive”.
